The source of these data is PubChem BioAssay (NCATS).

Assay [1] concerns the target Transient receptor potential cation channel subfamily V member 1 (Homo sapiens) (UniProt Q8NER1). The assay is described as follows: HTS Assay for Compounds that Act as Enhancers of the Vanilloid Receptor 1 (AID 488979). Also: 0% is about no effect. The method in brief: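 TRPV1-expressing cells loaded with Fluo-8 calcium dye; compounds added and calcium influx read kinetically for 3 min (agonist phase), then capsaicin at EC20 added and read 2 min more for enhancement. Fluorescence ex 480/em 520 nm.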

The target of assay [2] is Thyrotropin receptor (Homo sapiens) (UniProt P16473). Briefly: qHTS Assay for Antagonists of the Thyroid Stimulating Hormone Receptor (AID 488980). Also: series mostly up to about 58 µM; 0% is about no effect. Put shortly:
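Inhibition of TSH-stimulated cAMP accumulation was quantified by homogeneous time-resolved FRET in TSHR-transfected HEK293 cells. Agonist: TSH, 4 nM final (EC80).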

For assay [3], the target named is D(1A) dopamine receptor (Homo sapiens) (UniProt P21728). Briefly: HTS Assay for Allosteric Agonists of the Human D1 Dopamine Receptor: Primary Screen for Potentiators (AID 488982). Also: 0% is about no effect. The method in brief:
(§1)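 Tetracycline-induced HEK293 T-REx cells force-coupled to calcium signalling were incubated overnight at 30 C and dye-loaded at room temperature. Calcium flux over 180 s after compound addition flagged agonists; a further 180 s read after EC20 dopamine flagged potentiators.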

For assay [4] the target is unchanged. The assay is described as follows: HTS Assay for Allosteric Agonists of the Human D1 Dopamine Receptor: Primary Screen for Antagonists (AID 488983).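 Also: calcium flux response to an EC80 dopamine challenge measured with no-wash dye; % is scaled to controls: 0 for no effect and ±100 for the full control effect; nearly all actives have a fitted effect of over 65% in size.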 Put shortly: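 Screening of inducible HEK293 T-REx D1 cells: compound first, EC80 dopamine 180 s later, each phase read kinetically for calcium over 180 s.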
Assay [5] in a line: Validation screen for small molecules that induce genotoxicity in human embryonic kidney (HEK293T) cells expressing luciferase-tagged ELG1 (AID 493106). Also: 0% is about no effect. The method in brief:
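Reporter-gene quantitative HTS in HEK293T cells carrying luciferase-tagged ELG1, whose level climbs under genotoxic stress. Compound exposure lasts 16 hr at 37 °C before luciferase detection.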

Assay [6] has as its target ATPase family AAA domain-containing protein 5 (Homo sapiens) (UniProt Q96QE3). The assay is described as follows: Validation screen for small molecules that inhibit ELG1-dependent DNA repair in human embryonic kidney (HEK293T) cells expressing luciferase-tagged ELG1 (AID 493107).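 Also: cells co-treated with the DNA-damaging agent 5-fluorouridine alongside compound; series mostly up to about 46 µM; % is scaled to controls: 0 for no effect and ±100 for the full control effect; inhibitors lower the ELG1-luciferase luminescence signal; nearly all actives have a fitted effect of over 70% in size.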 Put shortly: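 Quantitative HTS in HEK293T cells carrying luciferase-tagged ELG1, stimulated with 5-fluorouridine alongside compound for 16 hr. Loss of luciferase signal marks inhibition of ELG1 response.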

Assay [7] deals with Thyrotropin-releasing hormone receptor (Homo sapiens) (UniProt P34981). Briefly: qHTS for Small Molecule Agonists and Allosteric Enhancers of Human TRH Receptor: Validation Screen for Agonists (AID 493127;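 active = calcium activation more than 3 SD above the typical response in the agonist read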;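 also: intracellular calcium rise by fluo-8 fluorescence before TRH EC20 addition; 0% is about no effect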). The settings on record: TRH receptor agonist cell assay; at 2 µM; stronger effect = higher value. The method in brief: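 Gq-coupled calcium mobilization in TRHR cells after compound addition, monitored kinetically with fluo-8 dye on an FDSS reader.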
Chain of Thyrotropin-releasing hormone receptor (Homo sapiens) (P34981 whole entry, looked up): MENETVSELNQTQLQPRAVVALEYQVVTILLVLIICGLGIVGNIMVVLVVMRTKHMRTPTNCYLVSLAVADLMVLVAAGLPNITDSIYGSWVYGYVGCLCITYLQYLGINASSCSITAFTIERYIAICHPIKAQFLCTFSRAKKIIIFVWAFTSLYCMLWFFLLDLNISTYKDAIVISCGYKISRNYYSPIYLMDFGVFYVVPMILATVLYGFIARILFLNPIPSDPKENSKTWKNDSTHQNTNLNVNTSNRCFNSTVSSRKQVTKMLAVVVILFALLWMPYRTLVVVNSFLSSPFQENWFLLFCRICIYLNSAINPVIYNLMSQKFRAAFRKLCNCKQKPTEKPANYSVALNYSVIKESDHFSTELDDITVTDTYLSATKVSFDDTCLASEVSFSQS
For orientation: Quantitative high-throughput screening tests each substance at several concentrations.

Assay [8] in a line: qHTS for Inhibitors of Cell Surface uPA Generation: Validation Assay (AID 493164).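 Also: RAW 264.7 macrophage cells exposed to compound for 18 h; 0% is about no effect.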 The method in brief:
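RAW 264.7, 4000 cells/well, o/n plating; cpd 7-pt 1:5 dilution 2.45 nM–38.3 uM final; 18 h, 37 C/5% CO2; ATP-Lite, 5 s luminescence exposure.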

Assay [9] has as its target Galactokinase (Homo sapiens) (UniProt P51570). The assay is described as follows: qHTS Validation Assay for Inhibitors of Human Galactokinase (GALK) (AID 493189). Also: 0% is about no effect. The method in brief:
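Enzyme activity is inferred from ATP consumption: human GALK phosphorylates galactose (100 uM) using 35 uM ATP for 1 h at room temperature, and luciferase-based Kinase-Glo Plus reports unconsumed ATP.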

Assay [10] can be described thus: Validation screen for small molecules that induce DNA re-replication in SW480 colon adenocarcinoma cells (AID 504364). Also: 0% is about no effect. The method in brief: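 Cells are treated 48 hr with test compound, stained 40 min with Hoechst at 37 C, and scanned for nuclear fluorescence; compounds inducing re-replication increase nuclei with elevated intensity.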
For assay [11], the target named is Peptidyl-prolyl cis-trans isomerase NIMA-interacting 1 (Homo sapiens) (UniProt Q13526). The assay is described as follows: qHTS Validation Assay to Find Inhibitors of Pin1 (AID 504536; active = well fitted inhibition curve with a large enough effect in the polarisation, with a control signal flat, not every such curve was filed as active; the % refers to the polarisation;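 also: 0% = full Pin1 enzyme wells and -100% = no-enzyme wells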). The method in brief: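 Fluorescence polarization competition: compounds (titration) displace HiFluor-488-labeled Pin1-1b peptide from Pin1 (0.3 uM final) in pH 7.5 HEPES buffer with DTT, 10 min at room temperature; %Activity normalized to no-enzyme wells, curves fitted.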
Chain of Peptidyl-prolyl cis-trans isomerase NIMA-interacting 1 (Homo sapiens) (Q13526 whole entry, looked up): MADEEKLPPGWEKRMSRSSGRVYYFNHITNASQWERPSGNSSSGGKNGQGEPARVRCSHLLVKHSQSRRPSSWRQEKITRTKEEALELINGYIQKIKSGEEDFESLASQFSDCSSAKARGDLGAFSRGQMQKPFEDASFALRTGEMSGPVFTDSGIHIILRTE

Assay [12] has as its target Phosphoglycerate kinase, glycosomal (Trypanosoma brucei brucei) (UniProt P07378). Briefly: qHTS Validation Assay to Find Inhibitors of Phosphoglycerate Kinase (AID 504547).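 Also: control wells lack PGK and mark full inhibition.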 The method in brief:
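Substrate/PGK mix plus compound; reaction started with GAPDH (100nM final) to form 1,3-BPG; 60 min RT; Kinase-Glo Plus 10 min; luminescence. TEA 100mM pH 7.6, MgCl2 5mM, Tween-20 0.01%.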

For assay [13], the target named is Ubiquitin carboxyl-terminal hydrolase 1 (Homo sapiens) (UniProt O94782). Briefly: Inhibitors of USP1/UAF1: Pilot qHTS (AID 504865).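 Also: rhodamine fluorescence freed from ubiquitin-rhodamine substrate followed over time; top concentration of the series differs between compounds; % is scaled to controls: 0 for no effect and ±100 for the full control effect; nearly all actives have a fitted effect of over 35% in size.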 The method in brief: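 Enzyme-free wells gave the negative control, while test wells held 1nM USP1/UAF1 preincubated with compound for 15 min at room temperature. Ub-Rho at 150nM final started the reaction, and fluorescence at 480/540 nm was recorded kinetically.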
Chain of Ubiquitin carboxyl-terminal hydrolase 1 (Homo sapiens) (O94782 whole entry, looked up): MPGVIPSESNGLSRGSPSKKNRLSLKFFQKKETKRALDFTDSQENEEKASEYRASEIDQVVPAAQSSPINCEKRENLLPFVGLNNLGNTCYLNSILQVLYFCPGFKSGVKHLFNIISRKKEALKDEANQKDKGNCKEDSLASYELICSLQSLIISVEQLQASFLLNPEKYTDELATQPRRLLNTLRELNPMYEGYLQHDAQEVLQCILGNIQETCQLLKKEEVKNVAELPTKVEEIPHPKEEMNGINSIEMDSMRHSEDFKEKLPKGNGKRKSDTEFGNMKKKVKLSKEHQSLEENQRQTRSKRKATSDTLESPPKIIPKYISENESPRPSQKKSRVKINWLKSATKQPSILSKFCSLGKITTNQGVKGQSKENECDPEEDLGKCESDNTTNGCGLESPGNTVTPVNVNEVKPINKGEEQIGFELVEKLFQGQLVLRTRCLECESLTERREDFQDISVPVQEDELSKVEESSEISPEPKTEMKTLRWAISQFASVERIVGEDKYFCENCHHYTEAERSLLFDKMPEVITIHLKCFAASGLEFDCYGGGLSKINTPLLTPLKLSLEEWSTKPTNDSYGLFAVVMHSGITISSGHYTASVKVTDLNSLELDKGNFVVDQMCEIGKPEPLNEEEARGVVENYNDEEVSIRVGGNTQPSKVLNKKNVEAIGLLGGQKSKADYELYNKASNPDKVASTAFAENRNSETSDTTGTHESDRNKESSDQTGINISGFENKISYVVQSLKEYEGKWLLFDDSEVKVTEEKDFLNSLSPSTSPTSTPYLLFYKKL

Assay [14] in a line: qHTS for Inhibitors of ATXN expression: Validation of Cytotoxic Assay (AID 588349).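 Also: cells exposed to compound for 72 hr; % is scaled to controls: 0 for no effect and ±100 for the full control effect.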 The method in brief:
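HEK293, compound dose series, 72 hr / 37 degrees C; viability via CellTiter Glo (intracellular ATP).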

The nature of assay [15]: qHTS for Inhibitors of ATXN expression: Validation (AID 588378). Also: series mostly up to about 57 µM; % is scaled to controls: 0 for no effect and ±100 for the full control effect; nearly all actives have a fitted effect of over 75% in size. The method in brief: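 After a 2 h attachment and 24 h compound incubation, HEK293-ATXN2-FFLuc wells are read for fluorescence at 405 nm excitation/525 nm emission as a viability measure, then for Bright-Glo luminescence reflecting ATXN2 expression.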
Assay [16] can be described thus: Nrf2 qHTS screen for inhibitors: Validation (AID 493153; active = well fitted inhibition curve with a large enough effect in the main read-out, with a control signal flat, not every such curve was filed as active). As to conditions: Potency: luciferase luminescence; viability change: measured here: cytotoxicity max response. Put shortly:
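Dose-response validation uses reporter A549 cells with firefly luciferase under an antioxidant response element. Compounds stay on cells 18-24 h at 37°C, and luminescence indicates Nrf2-driven transcription.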

The target in assay [17] is phosphoglycerate mutase (Leishmania major) (UniProt Q4Q090). Briefly: qHTS Validation Assay to Find Inhibitors of Phosphoglycerate Mutase (AID 504548).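 Also: end-point luminescence from Kinase-GloPlus after the PGAM reaction; series mostly up to about 58 µM; % is scaled to controls: 0 for no effect and ±100 for the full control effect.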 As to conditions: Potency: inhibition qHTS. The method in brief:
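Inhibition of L. major PGAM was assessed by Kinase-GloPlus luminescence following a 45-minute room-temperature reaction with enzyme at 1.25nM final.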

The target of assay [18] is D(1A) dopamine receptor (Homo sapiens) (UniProt P21728). Briefly: HTS Assay for Allosteric Agonists of the Human D1 Dopamine Receptor: Primary Screen for Agonists (AID 488981). Also: 0% is about no effect. The method in brief:
as §1

Structures are written as SMILES. “And” between values parts separate entries of the source, which are not always exact repeats. Equal values may be shown once. Records with an inconclusive call do not appear. The source made the active and inactive calls. Unless noted, calls follow the shape of the dose curve; as a rule, active = well fitted curve in the direction sought with a large enough effect; inconclusive = small, poorly fitted or top-dose-only effect, or another doubt; inactive = no such curve, though single readings can be large; an effect the other way counts as inactive or inconclusive.

Chain of Thyrotropin receptor (Homo sapiens) (P16473 whole entry, looked up): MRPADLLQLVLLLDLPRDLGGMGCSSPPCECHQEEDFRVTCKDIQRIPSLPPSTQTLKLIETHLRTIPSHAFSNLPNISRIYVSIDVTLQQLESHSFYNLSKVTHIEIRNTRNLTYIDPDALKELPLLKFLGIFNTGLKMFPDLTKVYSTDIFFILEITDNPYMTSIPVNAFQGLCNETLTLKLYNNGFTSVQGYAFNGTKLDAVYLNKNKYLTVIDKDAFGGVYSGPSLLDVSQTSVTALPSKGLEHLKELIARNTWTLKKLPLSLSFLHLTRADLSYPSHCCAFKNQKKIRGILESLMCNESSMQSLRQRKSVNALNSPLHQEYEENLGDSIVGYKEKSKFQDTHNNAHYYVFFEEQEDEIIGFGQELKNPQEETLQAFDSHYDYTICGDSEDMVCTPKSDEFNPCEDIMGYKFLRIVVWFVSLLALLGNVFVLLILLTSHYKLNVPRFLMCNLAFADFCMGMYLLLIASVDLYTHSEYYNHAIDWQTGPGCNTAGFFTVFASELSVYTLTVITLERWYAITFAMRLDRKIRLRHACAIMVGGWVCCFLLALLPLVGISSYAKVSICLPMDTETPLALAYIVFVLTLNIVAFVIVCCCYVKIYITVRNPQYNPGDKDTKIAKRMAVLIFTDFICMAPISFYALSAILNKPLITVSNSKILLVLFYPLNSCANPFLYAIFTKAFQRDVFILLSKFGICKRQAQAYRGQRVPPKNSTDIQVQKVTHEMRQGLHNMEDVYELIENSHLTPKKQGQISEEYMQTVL
Chain of Transient receptor potential cation channel subfamily V member 1 (Homo sapiens) (Q8NER1 whole entry, looked up): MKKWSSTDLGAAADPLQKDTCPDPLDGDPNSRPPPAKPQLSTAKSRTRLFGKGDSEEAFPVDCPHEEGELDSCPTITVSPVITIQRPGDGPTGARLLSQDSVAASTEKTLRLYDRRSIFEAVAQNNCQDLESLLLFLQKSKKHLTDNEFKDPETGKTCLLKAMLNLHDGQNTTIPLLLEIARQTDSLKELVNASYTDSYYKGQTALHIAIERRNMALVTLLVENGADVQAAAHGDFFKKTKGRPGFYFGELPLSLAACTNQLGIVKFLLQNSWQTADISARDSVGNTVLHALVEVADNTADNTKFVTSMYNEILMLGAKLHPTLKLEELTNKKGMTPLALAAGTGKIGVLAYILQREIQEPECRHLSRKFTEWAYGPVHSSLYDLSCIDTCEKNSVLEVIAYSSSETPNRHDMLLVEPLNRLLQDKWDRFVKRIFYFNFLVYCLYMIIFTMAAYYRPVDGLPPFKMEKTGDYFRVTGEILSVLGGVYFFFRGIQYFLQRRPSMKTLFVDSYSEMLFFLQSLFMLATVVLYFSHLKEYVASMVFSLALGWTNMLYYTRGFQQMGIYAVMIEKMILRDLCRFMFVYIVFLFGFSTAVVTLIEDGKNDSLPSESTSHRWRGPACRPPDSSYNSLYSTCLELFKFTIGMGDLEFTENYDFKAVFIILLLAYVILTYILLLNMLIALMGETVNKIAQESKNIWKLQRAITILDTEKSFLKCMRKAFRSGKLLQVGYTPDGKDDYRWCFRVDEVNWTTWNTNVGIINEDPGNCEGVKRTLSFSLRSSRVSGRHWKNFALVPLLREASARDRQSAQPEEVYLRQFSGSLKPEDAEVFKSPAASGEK
Chain of D(1A) dopamine receptor (Homo sapiens) (P21728 whole entry, looked up): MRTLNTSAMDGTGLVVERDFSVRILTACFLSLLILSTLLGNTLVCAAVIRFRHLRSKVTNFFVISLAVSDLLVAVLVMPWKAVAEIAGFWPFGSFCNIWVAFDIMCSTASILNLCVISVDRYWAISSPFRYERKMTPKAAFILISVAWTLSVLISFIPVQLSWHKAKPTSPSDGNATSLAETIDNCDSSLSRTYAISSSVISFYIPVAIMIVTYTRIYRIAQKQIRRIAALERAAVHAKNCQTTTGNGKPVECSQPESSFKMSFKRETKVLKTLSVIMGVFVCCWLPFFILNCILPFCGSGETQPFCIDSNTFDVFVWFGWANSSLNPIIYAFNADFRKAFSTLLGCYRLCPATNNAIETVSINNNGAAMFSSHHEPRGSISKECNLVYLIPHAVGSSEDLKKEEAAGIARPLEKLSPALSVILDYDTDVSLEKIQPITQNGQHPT
Chain of phosphoglycerate mutase (Leishmania major) (Q4Q090 1-553): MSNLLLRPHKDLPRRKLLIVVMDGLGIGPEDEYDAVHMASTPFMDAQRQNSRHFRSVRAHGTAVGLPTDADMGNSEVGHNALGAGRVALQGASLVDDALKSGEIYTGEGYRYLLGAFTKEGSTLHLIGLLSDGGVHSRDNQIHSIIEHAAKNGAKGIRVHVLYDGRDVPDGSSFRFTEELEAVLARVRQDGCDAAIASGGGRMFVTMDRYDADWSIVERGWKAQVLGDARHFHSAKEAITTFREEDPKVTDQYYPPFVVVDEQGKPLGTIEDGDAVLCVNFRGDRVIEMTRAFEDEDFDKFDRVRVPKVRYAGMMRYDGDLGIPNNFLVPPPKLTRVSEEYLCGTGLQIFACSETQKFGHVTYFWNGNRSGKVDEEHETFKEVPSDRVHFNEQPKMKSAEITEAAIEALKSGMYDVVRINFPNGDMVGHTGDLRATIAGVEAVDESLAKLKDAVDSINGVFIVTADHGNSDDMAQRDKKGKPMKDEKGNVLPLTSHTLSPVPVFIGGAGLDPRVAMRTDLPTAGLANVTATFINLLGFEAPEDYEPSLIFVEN
Chain of Galactokinase (Homo sapiens) (P51570 whole entry, looked up): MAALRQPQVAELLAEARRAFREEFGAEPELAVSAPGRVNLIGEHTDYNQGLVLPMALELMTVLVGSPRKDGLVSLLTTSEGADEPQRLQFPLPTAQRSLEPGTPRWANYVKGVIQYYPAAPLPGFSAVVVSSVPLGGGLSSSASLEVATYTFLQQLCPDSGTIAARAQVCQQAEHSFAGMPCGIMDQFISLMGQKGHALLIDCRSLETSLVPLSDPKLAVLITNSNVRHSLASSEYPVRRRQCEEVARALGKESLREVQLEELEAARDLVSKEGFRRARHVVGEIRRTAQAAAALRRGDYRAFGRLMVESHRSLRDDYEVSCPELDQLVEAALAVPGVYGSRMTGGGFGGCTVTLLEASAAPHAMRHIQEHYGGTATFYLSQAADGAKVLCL
Chain of Phosphoglycerate kinase, glycosomal (Trypanosoma brucei brucei) (P07378 whole entry, looked up): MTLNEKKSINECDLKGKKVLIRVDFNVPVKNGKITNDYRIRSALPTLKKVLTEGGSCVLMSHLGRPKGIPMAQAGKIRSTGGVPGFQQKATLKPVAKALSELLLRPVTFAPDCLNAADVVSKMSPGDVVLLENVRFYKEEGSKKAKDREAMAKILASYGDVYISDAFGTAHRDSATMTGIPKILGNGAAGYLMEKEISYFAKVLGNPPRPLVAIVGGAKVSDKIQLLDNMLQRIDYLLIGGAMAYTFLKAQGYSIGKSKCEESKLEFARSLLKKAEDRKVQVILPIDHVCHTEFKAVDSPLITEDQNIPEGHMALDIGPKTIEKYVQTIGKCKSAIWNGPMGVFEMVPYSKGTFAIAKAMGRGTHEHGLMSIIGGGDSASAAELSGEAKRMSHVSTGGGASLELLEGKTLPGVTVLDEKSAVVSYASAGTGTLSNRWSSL

For the compound `Clc1nccc2c1ccc1ccccc12`, the outcome in assay [1], in assay [2] and in assay [8] was inactive. In addition, the Potency result in assay [3], in assay [4], in assay [5], in assay [6], in [9] and in [10] was “inactive” in each case. In addition, the Potency entry in assay [11], in [12], in assay [13], in [14] and in assay [15] was “inactive” throughout. Also, the activation in assay [7] was -6.94% (inactive).
On to `Nc1ccc(N2C(=O)c3ccccc3C2=O)c(Cl)c1`, for which the result in [1], in [2] and in [8] was inactive. Also, the Potency result in assay [3], in [4], in assay [6], in [16], in assay [9] and in assay [10] was “inactive” throughout. Besides, the Potency entry in assay [11], in assay [12], in assay [17], in assay [13] and in [15] was “inactive” each time. Besides, in assay [7], the activation was -4.94% (inactive). Further, the viability change in assay [16] is -6.09%.
For the compound `N=C(N)c1ccccc1`, the outcome in [1], in assay [2] and in [8] was inactive. Moreover, the Potency result in assay [3], in assay [4], in assay [5], in assay [16], in assay [9] and in assay [10] was “inactive” throughout. Also, the Potency entry in assay [11], in [12], in [17], in assay [13], in assay [14] and in [15] was “inactive” in each case. The activation in [7] is 1.19% (inactive). Moreover, the viability change in assay [16] was 6.8%.
Turning to `NC(=O)c1ccccc1`, the result in assay [1] and in [2] was inactive. In addition, the Potency result in assay [3], in assay [4], in assay [5], in assay [6], in [9] and in [10] was “inactive” in each case. Further, the Potency result in assay [11], in assay [12], in assay [17], in assay [13] and in [15] was “inactive” in each case. Moreover, the activation in assay [7] is 0.25% (inactive).
For the compound `Cc1ccc([N+](=O)[O-])cc1S(=O)(=O)N(C)C`, the outcome in [1], in assay [2] and in [8] was inactive. Moreover, the Potency result in assay [18], in assay [4], in assay [5], in assay [16], in assay [9] and in [10] was “inactive” in each case. In addition, the Potency result in assay [11], in assay [12], in assay [17], in assay [13], in [14] and in assay [15] was “inactive” throughout. In addition, in assay [7], the activation is 1.19% (inactive) and 0.125% (inactive). For the same compound, the viability change in assay [16] was 3.59%.
Regarding `COC(=O)[C@H](NC(=O)c1cc(-c2ccccc2)nc2ccccc12)c1ccccc1`, the call in assay [2] and in assay [8] was inactive. For the same compound, the Potency result in assay [18], in assay [3], in assay [4], in assay [5], in assay [16] and in [10] was “inactive” in each case. Moreover, the Potency result in [11], in [12], in [17], in assay [13], in assay [14] and in assay [15] was “inactive” each time. For the same compound, the activation in assay [7] was -5.81% (inactive). The viability change in assay [16] was -11.1%.
As to `N=C(N)SCCc1cnc[nH]1`, the compound was called inactive in assay [2] and in assay [8]. Besides, the Potency entry in assay [18], in [3], in assay [4], in [5], in assay [16] and in [9] was “inactive” in each case. Moreover, the Potency result in assay [10], in assay [11], in assay [12], in assay [13], in [14] and in assay [15] was “inactive” throughout. In addition, the activation in [7] is -0.375% (inactive). For the same compound, the viability change in assay [16] was -8.6%.
